Pf growth 48h: Primary qHTS for delayed death inhibitors of the malarial parasite plastid, 48 hour incubation | P. falciparum luciferase growth in erythrocytes, 48 h | Potency, µM (top dose mostly 28.7 µM), actives largely listed as inhibitors | hit rate 5.9% among 310,000 | AID 504832, 2011
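Read-out is firefly luciferase luminescence from an integrated reporter in P. falciparum, so falling signal marks reduced parasite growth. Infected erythrocytes were at 2% hematocrit and 0.1% parasitemia (final) in Albumax-supplemented RPMI 1640.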
Shiga inhibitor: A qHTS for Small Molecule Inhibitors of Shiga Toxin. AID 2315, 2010. Vero cells, Shiga toxin protein synthesis inhibition reporter. hit rate 9.2% among 290,000. inhibition, % at 38.7 µM; in the data active means inhibition mostly above about 28%, no sharp cut-off; inactive means mostly below about 43%
HCV inhibitor: qHTS Assay for Inhibitors of Hepatitis C Virus (HCV); Huh7.5.1 HCVcc-Cre infection, luciferase reporter, 44 h; hit rate 3.4% among 340,000; Potency, µM (doses to about 41.8 µM), hits mostly inhibitors
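Reporter virus HCVcc-Cre (~0.5 moi) infects cells exposed to compound; seeding density 1,000 cells/well with 4 h settling beforehand. Luminescence, 15 sec read, taken 44 h post-infection following a 15 min RT substrate incubation.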
AMA1 RON2 block: qHTS for Inhibitors of AMA1-RON; Towards Development of Antimalarial Drug Lead: Primary Screen. Potency, µM (titrated, usually from 58.2 µM), usual class: inhibitors. hit rate 0.2% among 360,000. Plasmodium falciparum AMA1 (3D7) - RON2 peptide interaction. AlphaScreen AMA1-biotinylated RON2 peptide binding; further: nearly all actives have a fitted effect of over 45% in size
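AMA1 (3D7) with his tag at 25 nM final met compounds first, then biotinylated RON2 peptide at 25 nM; detection used donor plus acceptor beads, 10 µg/mL apiece, read by AlphaScreen after 30 min at room temperature.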
Pf growth 96h: Primary qHTS for delayed death inhibitors of the malarial parasite plastid, 96 hour incubation; P. falciparum luciferase reporter growth, 96 h; Potency, µM (doses to about 28.7 µM), hits mostly inhibitors; hit rate 6.9% among 320,000; AID 504834, 2011
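96 h incubation, 37 C, 5% CO2, of luciferase-reporter P. falciparum-infected RBCs (2% hematocrit, 0.05% parasitemia final) with test compounds; endpoint luminescence.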
CHX counter: Cycloheximide Counterscreen for Small Molecule Inhibitors of Shiga Toxin | max response, % | hit rate 12% among 300,000 | cell reporter, cycloheximide protein synthesis inhibition counterscreen; in the data active means max response mostly above about 13%, no sharp cut-off; inactive means mostly below about 14%; further: read at 38.3 µM for the half of the compounds with a filed dose
A number is an active result; i = inactive; ? = inconclusive; nt = not tested or not shown; + = active, no number; [ ] = dose if it differs, or a comment. An excerpt weighted towards active compounds, which were near 21% of everything screened. Unless noted, the call rests on the fitted dose curve; in most records, active means well fitted curve in the direction sought with a large enough effect; inconclusive means small, poorly fitted or top-dose-only effect, or another doubt; inactive means no such curve, though single readings can be large; an effect the other way counts as inactive or inconclusive.

SMILES	Pf growth 48h	Shiga inhibitor	HCV inhibitor	AMA1 RON2 block	Pf growth 96h	CHX counter
Cc1cc(-c2ccccc2)nc(N/N=C/c2ccc([N+](=O)[O-])cc2)n1	i	i	10µM	i	?	i
CCOCC(=O)Nc1cccc(Br)c1	i	i	i	i	i	i
c1ccc(CCCNCCCn2cnc3c(OCc4ccccc4)ncnc32)cc1	nt	nt	i	i	nt	nt
COc1ccc(C(C(=O)NC2CCCCC2)N(CC2CCCO2)C(=O)C2COc3ccccc3O2)cc1OC (stereo not given)	12µM	i	i	i	i	i
CCc1ccccc1NC(=O)c1ccc(CN2CCC(Cc3ccccc3)CC2)cc1	1µM	i	13µM	i	i	i
CCOC(=O)c1nc(S(C)(=O)=O)ncc1Cl	i	i	?	i	?	26
CCC(C)Sc1ccc(-c2nc3ccc(Cl)cn3c2NCc2ccccc2)cc1 (stereo not given)	nt	nt	i	i	nt	nt
CC(CCC(=O)Nc1nncs1)C(=O)O (stereo not given)	i	i	i	i	12µM	i
CCCCCCc1cc2cc(C(=O)Nc3ccccc3)c(=O)oc2cc1O	?	i	4.47µM	i	?	i
Cc1c(NC(=O)c2ccccc2)cccc1[N+](=O)[O-]	i	+	i	i	i	17
CCOC(=O)c1sc(N)c(C(=O)OCC)c1COC(=O)C1CC(=O)N(Cc2ccco2)C1 (stereo not given)	?	i	12.6µM	i	?	i
O=C1CCC([N+](=O)[O-])C(c2ccc(C(F)(F)F)cc2)N1 (stereo not given)	nt	nt	i	i	nt	nt
CSCCC1NC(=O)N(CC(=O)N2CCc3ccccc3C2)C1=O (stereo not given)	?	nt	i	i	i	nt
N#C/C(=C\c1ccc(OC(=O)c2ccc(Cl)s2)cc1)c1nc2ccccc2[nH]1	i	17.4	i	i	?	49.5
COC(=O)c1ccc(C(C(=O)NC2CCCCC2)N(Cc2ccccc2)C(=O)Cc2cccs2)cc1 (stereo not given)	i	i	i	i	i	i
CC(=O)Nc1ccc(-c2ccnc3c2CC(C(=O)Nc2cccnc2)O3)cc1 (stereo not given)	nt	nt	nt	i	nt	nt
CCN(C(=O)COC(=O)c1cc(C)n(-c2ccc(F)cc2)c1C)C1CCS(=O)(=O)C1 (stereo not given)	?	i	i	i	i	i
CC12CC(NC(=O)N1c1cccc(C(=O)N3CCN(c4ccccc4)CC3)c1)c1ccccc1O2 (stereo not given)	8.3µM	i	i	i	?	i
CC(NC(=O)c1sc2ccccc2c1Cl)C1CCCO1 (stereo not given)	i	i	i	i	i	36
CCCOc1ccc(/C=N/O)cc1	i	i	i	i	i	i
CCOc1ccc(C2=NNC(c3cccs3)=Nc3ccc(OC)cc32)cc1	12µM	85	i	?	i	35
O=C(C[n+]1cccc(CNC(=O)c2ccc(OC(F)F)cc2)c1)Nc1cccc(C(F)(F)F)c1	5.2µM	i	i	i[11.6 µM]	?	i
COCCCn1c(C(=O)NC2CCCCC2C)cc2c(=O)n3cccc(C)c3nc21 (stereo not given)	?	i	i	i	?	i
COc1c(C(=O)NNC(=O)c2ccccc2Cl)csc1Br	i	75.6	i	i	i	49.2
Cc1cccc(COCC(Cc2ccccc2)N2CCN(C(=O)c3cccc(C)c3)CCC2=O)c1 (stereo not given)	13µM	i	i[8.37 µM]	i	?	i
SMILES	Pf growth 48h	Shiga inhibitor	HCV inhibitor	AMA1 RON2 block	Pf growth 96h	CHX counter
CC1CCCCN1CCNC(=O)c1cc2c(-c3ccccc3F)nn(C)c2s1 (stereo not given)	nt	i	?	i	i	i
Cc1c(-n2cc(C(=O)c3cc(Cl)ccc3O)cc(C#N)c2=O)c(=O)n(-c2ccccc2)n1C	i	i	i	i	i	i
Cc1ccc(S(=O)(=O)NNC(=O)C(O)(c2ccccc2)c2ccccc2)cc1	i	i	i	i	2.1µM	i
C=CCSC1=C(C#N)C(c2ccccc2C)CC(=O)N1 (stereo not given)	i	i	i	i	i	i
Cc1ccc(Cn2ccc(NC(=O)c3cc(C)on3)n2)cc1	nt	i	i	i	nt	29
CC(C)(C)C(=O)OCOP(=O)(OCOC(=O)C(C)(C)C)C(C)(Oc1ccc(O)cc1)P(=O)(OCOC(=O)C(C)(C)C)OCOC(=O)C(C)(C)C	nt	i	nt	nt	nt	i
COc1ccc(Br)c(C(=O)NC2CCCC2)c1	i	i	i	i	i	i
CC1=C(C(=O)N2CCOCC2)CC(CC(=O)NC2CCCCC2)C(=O)N1Cc1ccccc1 (stereo not given)	nt	nt	nt	i	nt	nt
COc1cccc(-c2sc3ccc(OC)cc3c2-c2ccc(O)cc2)c1	?	nt	?	i	?	nt
O=C(Nc1nc2ccccc2[nH]1)c1cccc(Cl)c1	i	91.1	i	i	i	44.1
O=C1NC(=O)C(CCc2ccncc2)(Cc2cccc(Cl)c2Cl)C(=O)N1c1ccc(Br)cc1 (stereo not given)	?	i	i	i	5.2µM	i
CCC(C)(C)NC(=S)Nc1ccccc1C	10µM	i	i	i	?	i
CN1CCN(c2nc3c(c(=O)n(C)c(=O)n3C)n2Cc2ccc(Cl)cc2)CC1	i	nt	i	i	0.12µM	i
O=C(CSCc1ccc(F)cc1)NCc1ccco1	i	i	i	i	nt	21
CNC(=S)N(Cc1cccs1)Cc1cc2cc(OC)ccc2[nH]c1=O	?	i	i	i	7.4µM	i
COc1ccc(-n2c(C)nc3c(cnn3-c3ccc(Cl)cc3)c2=O)cc1	i	i	?	i	i	i
COc1cc(NC(=O)c2ccco2)c(OC)cc1NC(=O)c1cc(OC)c(OC)c(OC)c1	?	i	?	i	2.94µM	i
Cc1csc(NC(=O)c2ccccc2C(=O)O)n1	i	i	i	i	nt	i
Cn1c(=O)n(C)c2cc(N3CCOCC3)c(NC(=O)c3ccc(F)cc3)cc21	?	i	i	i	9.3µM	i
COc1ccc(C2=Nc3ccccc3N(C(=O)c3ccc4ncccc4c3)C2C(=O)NC2CCCC2)cc1 (stereo not given)	nt	nt	nt	i	nt	nt
O=C(c1ccc(CN2CCOCC2)cc1)N1CCC(Cc2ccccc2)CC1	i	i	?	i	2.9µM	i
Cc1ccccc1C(=O)Nc1cc(C(F)(F)F)ccc1-n1cncn1	?	nt	?	i	i	nt
O=C(CN1C(=O)c2cccnc2Oc2ccc(Cl)cc21)NCCCc1ccccc1	?	i	11µM	i	i	i
COc1ccc(NC(=O)c2cccc(Oc3ccc([N+](=O)[O-])cc3Cl)c2)cc1	i	i	?	?	i	i
O=C1CCCc2nc(N3CCN(c4ccccc4)CC3)ncc21	i	i	i	i	i	i
Cc1ccccc1NC(=S)NCc1ccccc1	i	i	i	i[2.32 µM]	i	i
COc1ccc2oc(=N)c(C(=O)Nc3ccccc3Cl)cc2c1	i	48.6	i	i	i	38.6
